Columns and labels:
Test in all cases: DAPPL (digital affinity profiling via proximity ligation, sequencing); 10 mM Tris-HCl pH 7.5, 50 mM NaCl, 1 mM DTT, 4% glycerol, room temperature, 30 min; GST-TFs on glutathione beads, 16-mer random dsDNA library, 0.1% formaldehyde crosslink after washing; high values mean tight binding
Details in all cases: protein: recombinant; tags: N-terminal GST; dsDNA, one strand shown
FLI1 = target: T1, FLI1 (Homo sapiens, UniProt Q01543 1-452)
T1 sequence: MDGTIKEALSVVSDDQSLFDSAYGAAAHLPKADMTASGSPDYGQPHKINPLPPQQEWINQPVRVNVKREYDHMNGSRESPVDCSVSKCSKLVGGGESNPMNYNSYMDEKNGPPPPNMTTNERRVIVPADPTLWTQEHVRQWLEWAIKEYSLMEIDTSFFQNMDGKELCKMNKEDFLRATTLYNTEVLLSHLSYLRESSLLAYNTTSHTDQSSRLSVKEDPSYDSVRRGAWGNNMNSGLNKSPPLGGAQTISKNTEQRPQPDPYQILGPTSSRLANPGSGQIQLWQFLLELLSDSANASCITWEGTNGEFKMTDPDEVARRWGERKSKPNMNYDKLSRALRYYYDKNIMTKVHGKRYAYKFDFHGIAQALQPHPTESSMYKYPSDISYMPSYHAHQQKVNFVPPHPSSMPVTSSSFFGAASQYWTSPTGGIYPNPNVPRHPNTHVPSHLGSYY
Summary of the method: (§1)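 Sequencing on an Illumina NextSeq500 followed washing, crosslinking with 0.1% formaldehyde, proximity ligation (BsaI/T4 ligase, 1 h, 37 °C) and PCR amplification of pools that had been incubated for 30 min at room temperature with 200 nmole of a random double-stranded 16-mer DNA library in Tris/NaCl/DTT/glycerol buffer. Each pool held DNA-barcoded human transcription factors, expressed in yeast as GST fusions and captured on glutathione beads, plus a tag-only sample. Binding signal is a hexamer's read frequency for a factor divided by its frequency in the tag-only sample.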

ELK1 = target: T2, ELK1 (Homo sapiens, UniProt P19419 1-428)
T2 sequence: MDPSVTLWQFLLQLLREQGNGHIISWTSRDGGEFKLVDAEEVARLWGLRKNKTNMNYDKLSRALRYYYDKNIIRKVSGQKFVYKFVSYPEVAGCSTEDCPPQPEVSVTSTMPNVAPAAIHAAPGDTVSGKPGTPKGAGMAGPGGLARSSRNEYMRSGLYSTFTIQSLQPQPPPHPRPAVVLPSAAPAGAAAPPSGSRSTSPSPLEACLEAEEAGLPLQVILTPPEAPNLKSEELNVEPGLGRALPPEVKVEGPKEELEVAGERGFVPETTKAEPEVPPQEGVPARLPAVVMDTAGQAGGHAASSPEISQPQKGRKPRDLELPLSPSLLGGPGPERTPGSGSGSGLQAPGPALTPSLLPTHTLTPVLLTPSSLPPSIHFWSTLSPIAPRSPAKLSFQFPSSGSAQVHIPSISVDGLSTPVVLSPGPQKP
Summary of the method: as §1

GABPA = target: T3, GABPA (Homo sapiens, UniProt Q06546 1-454)
T3 sequence: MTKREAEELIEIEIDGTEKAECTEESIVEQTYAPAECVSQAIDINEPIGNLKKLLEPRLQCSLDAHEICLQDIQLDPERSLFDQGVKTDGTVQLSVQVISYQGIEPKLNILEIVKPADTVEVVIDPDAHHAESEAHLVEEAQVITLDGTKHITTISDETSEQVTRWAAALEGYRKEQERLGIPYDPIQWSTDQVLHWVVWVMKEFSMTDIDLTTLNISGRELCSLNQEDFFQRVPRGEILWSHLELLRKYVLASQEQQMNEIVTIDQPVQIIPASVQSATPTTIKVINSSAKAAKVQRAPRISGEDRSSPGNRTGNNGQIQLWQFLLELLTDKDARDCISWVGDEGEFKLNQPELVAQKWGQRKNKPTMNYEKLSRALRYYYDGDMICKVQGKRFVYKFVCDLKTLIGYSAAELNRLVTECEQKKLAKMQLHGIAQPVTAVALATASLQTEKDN
Summary of the method: as §1

ERG = target: T4, ERG (Homo sapiens, UniProt P11308 1-479)
T4 sequence: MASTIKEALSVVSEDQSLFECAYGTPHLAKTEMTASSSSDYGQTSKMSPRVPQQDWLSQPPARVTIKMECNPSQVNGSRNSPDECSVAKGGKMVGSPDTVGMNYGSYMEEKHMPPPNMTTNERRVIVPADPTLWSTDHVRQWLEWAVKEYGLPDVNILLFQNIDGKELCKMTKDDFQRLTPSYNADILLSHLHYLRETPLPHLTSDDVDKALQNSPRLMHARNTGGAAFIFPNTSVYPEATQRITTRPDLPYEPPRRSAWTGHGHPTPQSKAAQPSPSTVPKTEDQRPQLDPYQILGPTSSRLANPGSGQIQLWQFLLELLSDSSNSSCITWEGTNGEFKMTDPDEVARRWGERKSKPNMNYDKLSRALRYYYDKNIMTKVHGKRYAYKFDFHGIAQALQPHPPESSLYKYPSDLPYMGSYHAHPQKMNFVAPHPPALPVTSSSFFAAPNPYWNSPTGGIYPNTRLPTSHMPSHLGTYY
Summary of the method: as §1

ELF1 = ELF1 (Homo sapiens, UniProt P32519 1-619)
Summary of the method: as §1

EHF = target: T5, EHF (Homo sapiens, UniProt Q9NZC4 1-300)
T5 sequence: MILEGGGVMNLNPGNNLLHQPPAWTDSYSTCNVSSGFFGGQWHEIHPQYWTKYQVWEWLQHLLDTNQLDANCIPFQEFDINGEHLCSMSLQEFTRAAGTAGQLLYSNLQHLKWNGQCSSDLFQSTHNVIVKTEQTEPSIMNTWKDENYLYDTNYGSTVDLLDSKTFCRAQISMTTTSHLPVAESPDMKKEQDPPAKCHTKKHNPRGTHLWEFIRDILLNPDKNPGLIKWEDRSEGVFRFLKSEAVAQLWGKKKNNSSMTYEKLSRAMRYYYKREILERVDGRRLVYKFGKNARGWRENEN
Summary of the method: as §1

SPI1 = SPI1 (Homo sapiens, UniProt P17947 1-270)
Summary of the method: as §1

SPIB = SPIB (Homo sapiens, UniProt Q01892 1-262)
Summary of the method: as §1

ELK3 = target: T6, ELK3 (Homo sapiens, UniProt P41970 1-407)
T6 sequence: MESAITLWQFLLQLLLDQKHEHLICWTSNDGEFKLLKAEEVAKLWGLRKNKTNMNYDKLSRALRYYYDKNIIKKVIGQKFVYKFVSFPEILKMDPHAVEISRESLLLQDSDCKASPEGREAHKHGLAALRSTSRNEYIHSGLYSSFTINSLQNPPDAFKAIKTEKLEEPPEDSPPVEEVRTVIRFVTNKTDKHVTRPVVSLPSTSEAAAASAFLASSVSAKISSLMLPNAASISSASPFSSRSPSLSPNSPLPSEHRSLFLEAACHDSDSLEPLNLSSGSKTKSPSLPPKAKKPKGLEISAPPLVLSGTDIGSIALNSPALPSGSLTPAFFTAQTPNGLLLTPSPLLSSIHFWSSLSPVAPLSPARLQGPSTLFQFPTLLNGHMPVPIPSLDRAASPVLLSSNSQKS
Summary of the method: as §1

Sequence of SPIB (Q01892 whole entry): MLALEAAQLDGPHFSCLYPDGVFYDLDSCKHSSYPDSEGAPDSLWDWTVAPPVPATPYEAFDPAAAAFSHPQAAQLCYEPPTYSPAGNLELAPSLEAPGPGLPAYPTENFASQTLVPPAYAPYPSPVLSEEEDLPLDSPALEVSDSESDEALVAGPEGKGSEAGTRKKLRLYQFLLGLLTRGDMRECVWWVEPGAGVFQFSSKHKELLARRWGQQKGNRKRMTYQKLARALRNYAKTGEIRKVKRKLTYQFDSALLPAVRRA
Sequence of ELF1 (P32519 whole entry): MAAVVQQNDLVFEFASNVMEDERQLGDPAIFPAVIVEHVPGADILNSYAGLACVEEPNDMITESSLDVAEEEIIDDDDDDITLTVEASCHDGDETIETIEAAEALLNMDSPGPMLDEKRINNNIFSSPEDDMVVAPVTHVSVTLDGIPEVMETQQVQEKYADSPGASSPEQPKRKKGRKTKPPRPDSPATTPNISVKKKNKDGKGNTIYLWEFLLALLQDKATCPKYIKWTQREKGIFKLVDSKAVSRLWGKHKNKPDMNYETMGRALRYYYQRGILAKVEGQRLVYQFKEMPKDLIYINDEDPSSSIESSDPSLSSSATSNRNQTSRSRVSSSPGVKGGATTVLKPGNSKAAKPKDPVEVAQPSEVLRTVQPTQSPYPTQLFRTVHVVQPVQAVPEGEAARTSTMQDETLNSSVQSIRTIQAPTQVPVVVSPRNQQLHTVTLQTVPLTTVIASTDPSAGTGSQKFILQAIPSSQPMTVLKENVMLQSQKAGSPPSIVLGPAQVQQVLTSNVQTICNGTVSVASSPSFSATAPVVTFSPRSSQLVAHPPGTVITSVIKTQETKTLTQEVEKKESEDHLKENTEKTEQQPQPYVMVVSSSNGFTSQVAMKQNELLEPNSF

| Sequence | binding signal (FLI1) | binding signal (ELK1) | binding signal (GABPA) | binding signal (ERG) | binding signal (ELF1) | binding signal (EHF) | binding signal (SPI1) | binding signal (SPIB) | binding signal (ELK3) |
| --- | --- | --- | --- | --- | --- | --- | --- | --- | --- |
| ATTCTA | 1.34 fold enrichment (6-mer frequency, TF over GST control) | 1.21 fold enrichment (6-mer frequency, TF over GST control) | 1.29 fold enrichment (6-mer frequency, TF over GST control) | 1.23 fold enrichment (6-mer frequency, TF over GST control) | 1.3 fold enrichment (6-mer frequency, TF over GST control) | 1.21 fold enrichment (6-mer frequency, TF over GST control) | 1.23 fold enrichment (6-mer frequency, TF over GST control) | 1.22 fold enrichment (6-mer frequency, TF over GST control) | 1.18 fold enrichment (6-mer frequency, TF over GST control) |
| GCTTGC | 1.41 fold enrichment (6-mer frequency, TF over GST control) | 1.28 fold enrichment (6-mer frequency, TF over GST control) | 1.21 fold enrichment (6-mer frequency, TF over GST control) | 1.14 fold enrichment (6-mer frequency, TF over GST control) | 1.25 fold enrichment (6-mer frequency, TF over GST control) | 1.28 fold enrichment (6-mer frequency, TF over GST control) | 1.18 fold enrichment (6-mer frequency, TF over GST control) | 1.24 fold enrichment (6-mer frequency, TF over GST control) | 1.3 fold enrichment (6-mer frequency, TF over GST control) |
| GCTAAT | 1.14 fold enrichment (6-mer frequency, TF over GST control) | 1.18 fold enrichment (6-mer frequency, TF over GST control) | 1.17 fold enrichment (6-mer frequency, TF over GST control) | 1.13 fold enrichment (6-mer frequency, TF over GST control) | 1.16 fold enrichment (6-mer frequency, TF over GST control) | 1.17 fold enrichment (6-mer frequency, TF over GST control) | 1.13 fold enrichment (6-mer frequency, TF over GST control) | 1.17 fold enrichment (6-mer frequency, TF over GST control) | 1.2 fold enrichment (6-mer frequency, TF over GST control) |
| TTGATA | 1.23 fold enrichment (6-mer frequency, TF over GST control) | 1.29 fold enrichment (6-mer frequency, TF over GST control) | 1.31 fold enrichment (6-mer frequency, TF over GST control) | 1.17 fold enrichment (6-mer frequency, TF over GST control) | 1.24 fold enrichment (6-mer frequency, TF over GST control) | 1.14 fold enrichment (6-mer frequency, TF over GST control) | 1.14 fold enrichment (6-mer frequency, TF over GST control) | 1.08 fold enrichment (6-mer frequency, TF over GST control) | 1.01 fold enrichment (6-mer frequency, TF over GST control) |
| GCTTTC | 1.27 fold enrichment (6-mer frequency, TF over GST control) | 1.22 fold enrichment (6-mer frequency, TF over GST control) | 1.3 fold enrichment (6-mer frequency, TF over GST control) | 1.28 fold enrichment (6-mer frequency, TF over GST control) | 1.32 fold enrichment (6-mer frequency, TF over GST control) | 1.34 fold enrichment (6-mer frequency, TF over GST control) | 1.28 fold enrichment (6-mer frequency, TF over GST control) | 1.27 fold enrichment (6-mer frequency, TF over GST control) | 1.38 fold enrichment (6-mer frequency, TF over GST control) |
| CTTATT | 1.61 fold enrichment (6-mer frequency, TF over GST control) | 1.39 fold enrichment (6-mer frequency, TF over GST control) | 1.41 fold enrichment (6-mer frequency, TF over GST control) | 1.53 fold enrichment (6-mer frequency, TF over GST control) | 1.5 fold enrichment (6-mer frequency, TF over GST control) | 1.48 fold enrichment (6-mer frequency, TF over GST control) | 1.61 fold enrichment (6-mer frequency, TF over GST control) | 1.44 fold enrichment (6-mer frequency, TF over GST control) | 1.59 fold enrichment (6-mer frequency, TF over GST control) |
| CCCCAT | 1.37 fold enrichment (6-mer frequency, TF over GST control) | 1.24 fold enrichment (6-mer frequency, TF over GST control) | 1.26 fold enrichment (6-mer frequency, TF over GST control) | 1.34 fold enrichment (6-mer frequency, TF over GST control) | 1.31 fold enrichment (6-mer frequency, TF over GST control) | 1.27 fold enrichment (6-mer frequency, TF over GST control) | 1.46 fold enrichment (6-mer frequency, TF over GST control) | 1.18 fold enrichment (6-mer frequency, TF over GST control) | 1.2 fold enrichment (6-mer frequency, TF over GST control) |

Reference: article PMC7862700, “An all-to-all approach to the identification of sequence-specific readers for epigenetic DNA modifications on cytosine”
